Among all 39,000 compounds or so, about 3,300 (8.5%) were called active. The sample as a whole holds a higher share of actives than the screen did.
These compounds were tested on HepG2 (assay: cytotoxicity call (relative viability < 0.9)). Details: 10 µM.

Compound	cytotoxicity call
C[C@@H](NC(=O)C[C@@H]1CC[C@@H](NC(=O)CN2CCOCC2)[C@@H](CO)O1)c1ccccc1	inactive
CCOC(=O)CN1C(=O)c2ccccc2C1=O	inactive
CC(C)CC#Cc1ccc2c(c1)O[C@@H](CN(C)C(=O)Cc1ccccn1)[C@@H](C)CN([C@@H](C)CO)S2(=O)=O	inactive
C=CCC[C@H](Cc1ccc(F)cc1)C(=O)O[C@H](CNC(=O)[C@H](CC=C)CC(=O)N(CCO)Cc1ccccc1)c1ccccc1	inactive
C[C@@H]1CN([C@H](C)CO)C(=O)c2cc(NC(=O)Nc3ccc(C(F)(F)F)cc3)ccc2O[C@H]1CN(C)CC1CCCCC1	active
Cn1ncc2c(NN3C(=O)CCC3=O)ncnc21	inactive
C[C@H]1CN([C@@H](C)CO)S(=O)(=O)c2ccc(C#Cc3cccnc3)cc2O[C@H]1CN(C)C(=O)Nc1ccc2c(c1)OCO2	inactive
COc1ccc(NC(=O)N(C)C[C@@H]2OCCCC[C@@H](C)Oc3ccc(NS(=O)(=O)c4ccc(C)cc4)cc3C(=O)N([C@H](C)CO)C[C@@H]2C)cc1	inactive
OC[C@H]1CC[C@@H]2O[C@H](CCc3ccc(C#Cc4ccccc4)cc3)[C@H](n3cc(-c4ccccc4)nn3)C[C@@H]2O1	inactive
CCS(=O)(=O)N1CCC[C@]2(C(=O)NCC3CC3)CN(Cc3cnn(C)c3)C[C@H]2C1	inactive
C[C@@H]1CN([C@H](C)CO)C(=O)c2cccc(NC(=O)Nc3ccc(C(F)(F)F)cc3)c2O[C@@H]1CN(C)S(C)(=O)=O	inactive
C[C@@H]1CCCCO[C@@H](CN(C)Cc2ccc(C(F)(F)F)cc2)[C@@H](C)CN([C@H](C)CO)C(=O)c2cc(NS(=O)(=O)c3cccs3)ccc2O1	active
C[C@H]1CN([C@@H](C)CO)C(=O)c2cc(NC(=O)Cc3cn(C)c4ccccc34)ccc2O[C@@H]1CN(C)C(=O)Nc1ccc(C(F)(F)F)cc1	active
CNC[C@@H]1Oc2ccc(NC(=O)Cn3cnnn3)cc2CC(=O)N([C@@H](C)CO)C[C@@H]1C	inactive
C[C@H]1CCCCO[C@H](CN(C)CC2CC2)[C@@H](C)CN([C@@H](C)CO)C(=O)c2cc(NC(=O)CCC(F)(F)F)ccc2O1	inactive
COc1ccc(C#Cc2ccc3c(c2)O[C@H](CN(C)S(=O)(=O)c2ccccc2F)[C@@H](C)CN([C@@H](C)CO)S3(=O)=O)cc1	inactive
COc1ccc(S(=O)(=O)N(C)C[C@@H]2OCCCC[C@@H](C)Oc3ccc(NC(=O)NC4CCCCC4)cc3C(=O)N([C@H](C)CO)C[C@H]2C)cc1	active
C[C@@H]1CCCCO[C@@H](CN(C)Cc2ccc(Cl)c(Cl)c2)[C@@H](C)CN([C@@H](C)CO)C(=O)c2cc(NC(=O)Cc3ccccc3)ccc2O1	inactive
COc1ccc2c3c([nH]c2c1)[C@H](CO)N(C[C@]13CCN(CC1)C(=O)Nc1ccccc1)C(=O)Nc1ccc(cc1)F	active
C[C@H]1CN([C@@H](C)CO)C(=O)Cc2cc(NC(=O)CCN3CCOCC3)ccc2O[C@H]1CN(C)Cc1ccc2c(c1)OCO2	inactive
C[C@@H]1CN([C@H](C)CO)C(=O)Cc2cc(NC(=O)CCCCCC(=O)Nc3ccccc3N)ccc2O[C@H]1CN(C)Cc1ccc(-c2ccccc2)cc1	inactive
C[C@@H]1CN([C@H](C)CO)C(=O)Cc2cc(NC(=O)c3ccncc3)ccc2O[C@H]1CN(C)S(=O)(=O)c1cn(C)cn1	inactive

Compound	cytotoxicity call
O=C1O[C@H](c2ccccc2)[C@H](c2ccccc2)N2[C@H]1[C@@H](C(=O)N1CCCCCCC1)[C@]1(C(=O)Nc3ccc(C#CCCO)cc31)[C@H]2c1ccc(OCCO)cc1	inactive
CCOC(=O)CN(C#N)c1nc(C)cc(C)n1	inactive
CC(C)(C)OC(=O)NCCOCCOCCOc1ccc(N(C(=O)CCl)[C@@H](C(=O)NCCc2ccccc2)c2cccs2)cc1Cl	active
C[C@H](CO)N1C[C@H](C)[C@H](CN(C)C(=O)Nc2ccnc(N3CCOCC3)c2)OCc2cnnn2CCCC1=O	inactive
C[C@@H]1CCCCO[C@@H](CN(C)Cc2ccc3c(c2)OCO3)[C@@H](C)CN([C@@H](C)CO)C(=O)c2cc(NS(=O)(=O)c3ccc(Cl)cc3)ccc2O1	active
C[C@@H]1CN([C@@H](C)CO)C(=O)c2cc(NC(=O)Cc3ccccc3)ccc2O[C@H]1CN(C)Cc1ccc(Oc2ccccc2)cc1	inactive
C[C@@H]1CN([C@@H](C)CO)C(=O)c2cc(NC(=O)C3CC3)ccc2O[C@@H]1CN(C)S(=O)(=O)c1cn(C)cn1	inactive
COc1ccc(S(=O)(=O)N(C)C[C@H]2Oc3ccc(NS(=O)(=O)c4ccc(F)cc4)cc3CC(=O)N([C@@H](C)CO)C[C@H]2C)cc1	inactive
C[C@@H]1CCCCO[C@H](CN(C)C(=O)Nc2ccc(C(F)(F)F)cc2)[C@H](C)CN([C@@H](C)CO)C(=O)c2cc(NC(=O)Nc3cccc4ccccc34)ccc2O1	inactive
C[C@@H]1CCCCO[C@@H](CN(C)C(=O)Cc2ccccc2)[C@H](C)CN([C@@H](C)CO)C(=O)c2cc(NS(=O)(=O)c3cccs3)ccc2O1	inactive
Cc1ccc(S(=O)(=O)Nc2ccc3c(c2)C(=O)N([C@@H](C)CO)C[C@@H](C)[C@@H](CN(C)Cc2ccccc2)OCCCC[C@H](C)O3)cc1	inactive
COc1ccc(C(=O)Nc2ccc3c(c2)C(=O)N(C)[C@@H]2CC[C@H](CC(=O)NCC4CC4)O[C@@H]2CO3)cc1	active
C[C@H](CO)N1C[C@H](C)[C@@H](CN(C)C(=O)Nc2ccc(F)cc2)Oc2ccc(NC(=O)CCCCCC(=O)Nc3ccccc3N)cc2CC1=O	inactive
CC[C@@H](C)C(=O)O[C@H]1[C@@H]2CC3=C4CC(=O)O[C@@H](c5ccoc5)[C@]4(C)CC[C@@H]3[C@@](C)(C2=O)[C@@H](CC(=O)OC)C1(C)C	inactive
CC(C)NC(=O)N(C)C[C@@H]1OCCCC[C@@H](C)Oc2ccc(NC(=O)Nc3ccc(C(F)(F)F)cc3)cc2C(=O)N([C@H](C)CO)C[C@@H]1C	inactive
Cc1noc(C)c1S(=O)(=O)Nc1ccc2c(c1)C(=O)N([C@H](C)CO)C[C@H](C)[C@@H](CN(C)C)OCCCC[C@H](C)O2	inactive
C[C@@H]1CCCCO[C@H](CN(C)S(=O)(=O)c2ccccc2)[C@@H](C)CN([C@@H](C)CO)C(=O)c2cc(NC(=O)c3ccccc3)ccc2O1	inactive
C[C@@H]1CCCCO[C@@H](CN(C)C(=O)Nc2ccc3c(c2)OCO3)[C@H](C)CN([C@H](C)CO)C(=O)c2cc(NS(=O)(=O)c3ccccc3)ccc2O1	inactive
Cc1cc(C(=O)c2cc3cc(Cl)ccc3o2)ccc1Cl	inactive
CCS(=O)(=O)Nc1ccc2c(c1)C(=O)N(C)[C@@H]1CC[C@@H](CC(=O)NCCOC)O[C@@H]1CO2	inactive
CCOC(=O)C[C@H]1CCCNC1	inactive

Source: the antibiotic and cytotoxicity screens of Wong et al. (2023)
